# Source: PubChem BioAssay (NCI)
# This is part of a sample that, as a whole, favours compounds with a hit. Of some 79,000 tested, about 15% had one in any assay. Unmarked numbers belong to inactive results. Calls of active or inactive are those of the source. No stated cut-off is given here; in the data, active means growth inhibition above about 70%; inactive means the rest.
# Legend:
# [1] = NCI Yeast Anticancer Drug Screen. Data for the rad52 strain (AID 147);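 further: 0% = growth of vehicle-treated control cultures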; conditions: S. cerevisiae rad52 mutant growth inhibition, active compounds read high
# In short: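 The repair-mutant yeast strain was incubated with compounds, then growth was read and inhibition derived relative to vehicle.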
# [2] = NCI Yeast Anticancer Drug Screen. Data for the rad50EPP+ strain (AID 151);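 further: 0% = growth of vehicle-treated control cultures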; conditions: S. cerevisiae rad50 mutant strain, active compounds read high
# In short: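 Vehicle-normalised growth inhibition; rad50EPP+ yeast strain, altered in DNA damage repair, compound-treated.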
# [3] = NCI Yeast Anticancer Drug Screen. Data for the mgt1 strain (AID 153); conditions: S. cerevisiae mgt1 mutant growth inhibition, active compounds read high
# In short: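 Vehicle-normalized growth inhibition is determined in mgt1 yeast, a strain selected for a defined alteration in DNA repair or cell cycle control.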
# [4] = NCI Yeast Anticancer Drug Screen. Data for the rad50 strain (AID 155);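 further: 0% = growth of vehicle-only cultures of the same strain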; conditions: S. cerevisiae rad50 strain growth inhibition, active compounds read high
# In short: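 Vehicle-treated cultures provide the reference for the growth inhibition reported for compound-exposed, repair-deficient yeast.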
# [5] = NCI Yeast Anticancer Drug Screen. Data for the mec2-1 strain (AID 157); conditions: S. cerevisiae mec2-1 strain, active compounds read high
# In short: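 Mutant yeast (mec2-1) grown with compound; growth inhibition relative to vehicle control reported.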
# [6] = NCI Yeast Anticancer Drug Screen. Data for the rad14 strain (AID 159);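 further: 0% = growth of vehicle-treated control cultures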; conditions: S. cerevisiae rad14 strain growth inhibition, active compounds read high
# In short: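 Inhibition of growth is reported for a repair-deficient yeast mutant following compound treatment, calculated relative to cultures that received vehicle.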
# [7] = NCI Yeast Anticancer Drug Screen. Data for the sgs1 mgt1 strain (AID 161);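 further: 0% = growth of cultures given vehicle only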; conditions: S. cerevisiae sgs1 mgt1 strain, active compounds read high
# In short: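 Percent growth inhibition was derived by comparing compound-exposed mutant yeast with vehicle-exposed cultures. The strain carries alterations in DNA damage repair.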
# [8] = NCI Yeast Anticancer Drug Screen. Data for the CLN2oe strain (AID 163);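 further: 0% = growth of vehicle-only control cultures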; conditions: S. cerevisiae CLN2oe strain, active compounds read high
# In short: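 Compounds are applied to yeast harbouring a defined cell-cycle control change; reduced growth compared with vehicle-treated controls gives the value.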
# [9] = NCI Yeast Anticancer Drug Screen. Data for the cln2 rad14 strain (AID 165);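 further: 0% = growth equal to vehicle treated cultures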; conditions: S. cerevisiae cln2 rad14 strain, active compounds read high
# In short: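 Readout is yeast growth inhibition versus vehicle-treated controls, using a strain with cln2 and rad14 alterations exposed to compound.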
# [10] = NCI Yeast Anticancer Drug Screen. Data for the bub3 strain (AID 167); conditions: S. cerevisiae bub3 mutant strain, active compounds read high
# In short: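 Mutant yeast screening strain plus compound; vehicle-treated cultures serve as the 0% inhibition reference.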
# [11] = NCI Yeast Anticancer Drug Screen. Data for the wt2 strain (AID 169); conditions: S. cerevisiae wt2 strain growth inhibition, active compounds read high
# In short: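 Against vehicle-treated controls, the growth of yeast exposed to each compound was compared, and the inhibition was recorded.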
# [12] = NCI Yeast Anticancer Drug Screen. Data for the mlh1 strain (AID 171);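 further: 0% = growth of vehicle-treated control cultures of the same strain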; conditions: S. cerevisiae mlh1 strain growth inhibition, active compounds read high
# In short: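 Measured: yeast growth. Reference: vehicle-treated controls. Organism: strain with a defined alteration affecting DNA damage repair or cell cycle control, treated with compound.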
# [13] = NCI Yeast Anticancer Drug Screen. Data for the sgs1 strain (AID 173);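 further: 0% = growth of vehicle-only control cultures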; conditions: S. cerevisiae sgs1 mutant, active compounds read high
# In short: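 Each compound was added to cultures of the altered yeast strain. Growth was recorded, and inhibition was derived by comparison with vehicle controls.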
# [14] = NCI Yeast Anticancer Drug Screen. Data for the mlh1 rad18 strain (AID 175); conditions: S. cerevisiae mlh1 rad18 strain growth inhibition, active compounds read high
# In short: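 Genetically defined yeast (DNA repair-deficient) exposed to compounds; growth inhibition determined relative to vehicle.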
# [15] = NCI Yeast Anticancer Drug Screen. Data for the rad18 strain (AID 177); conditions: S. cerevisiae rad18 mutant growth inhibition, active compounds read high
# In short: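 Vehicle-treated cultures served as the baseline for scoring compound-induced growth inhibition in DNA-repair-mutant yeast.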
# [16] = NCI Yeast Anticancer Drug Screen. Data for the wt1 strain (AID 149);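 further: 0% = growth of vehicle-treated wt1 cultures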; conditions: S. cerevisiae wt1 strain (SPY 50644) growth inhibition, active compounds read high
# In short: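 Each compound is tested on wt1 yeast and the loss of growth versus vehicle gives the inhibition value.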
# [17] = at 5.0 µM (retest, dose inferred, filed as 0.5)
# [18] = at 50.0 µM (retest, dose inferred, filed as 5.0)
structure (smiles),measurement,setting,value
COc1cccc(/C=N/C(/N=C/c2cccc(OC)c2O)c2cccc(OC)c2O)c1O,growth inhibition,[1]; at 1.2 µM,1%
same,growth inhibition,[1]; at 3.7 µM,5%
same,growth inhibition,[1]; at 11.0 µM,23%
same,growth inhibition,[1]; at 33.0 µM,67%
same,growth inhibition,[1]; at 100.0 µM,97% (active)
same,growth inhibition,[2]; at 1.2 µM,2%
same,growth inhibition,[2]; at 3.7 µM,15%
same,growth inhibition,[2]; at 11.0 µM,61%
same,growth inhibition,[2]; at 33.0 µM,93% (active)
same,growth inhibition,[2]; at 100.0 µM,98% (active)
same,growth inhibition,[3]; at 1.2 µM,-1%
same,growth inhibition,[3]; at 3.7 µM,-2%
same,growth inhibition,[3]; at 11.0 µM,5%
same,growth inhibition,[3]; at 33.0 µM,36%
same,growth inhibition,[3]; at 100.0 µM,98% (active)
same,growth inhibition,[4]; at 1.2 µM,4%
same,growth inhibition,[4]; at 3.7 µM,-28%
same,growth inhibition,[4]; [17],19%
same,growth inhibition,[4]; at 11.0 µM,52%
same,growth inhibition,[4]; at 33.0 µM,87% (active)
same,growth inhibition,[4]; [18],79% (active)
same,growth inhibition,[4]; at 50.0 µM,89.5% (active)
same,growth inhibition,[4]; at 100.0 µM,97% (active)
same,growth inhibition,[5]; at 1.2 µM,-1%
same,growth inhibition,[5]; at 3.7 µM,2%
same,growth inhibition,[5]; [17],-4%
same,growth inhibition,[5]; at 11.0 µM,8%
same,growth inhibition,[5]; at 33.0 µM,25%
same,growth inhibition,[5]; [18],27%
same,growth inhibition,[5]; at 50.0 µM,87% (active)
same,growth inhibition,[5]; at 100.0 µM,96% (active)
same,growth inhibition,[6]; at 1.2 µM,1%
same,growth inhibition,[6]; at 3.7 µM,6%
same,growth inhibition,[6]; at 11.0 µM,19%
same,growth inhibition,[6]; at 33.0 µM,73% (active)
same,growth inhibition,[6]; at 100.0 µM,99% (active)
same,growth inhibition,[7]; [17],4%
same,growth inhibition,[7]; [18],71% (active)
same,growth inhibition,[7]; at 50.0 µM,86.7% (active)
same,growth inhibition,[8]; at 1.2 µM,-2%
same,growth inhibition,[8]; at 3.7 µM,3%
same,growth inhibition,[8]; at 11.0 µM,8%
same,growth inhibition,[8]; at 33.0 µM,20%
same,growth inhibition,[8]; at 100.0 µM,54%
same,growth inhibition,[9]; [17],-1%
same,growth inhibition,[9]; [18],34%
same,growth inhibition,[9]; at 50.0 µM,45%
same,growth inhibition,[10]; at 1.2 µM,-2%
same,growth inhibition,[10]; at 3.7 µM,-1%
same,growth inhibition,[10]; [17],-5%
same,growth inhibition,[10]; at 11.0 µM,1%
same,growth inhibition,[10]; at 33.0 µM,39%
same,growth inhibition,[10]; [18],43%
same,growth inhibition,[10]; at 50.0 µM,67%
same,growth inhibition,[10]; at 100.0 µM,98% (active)
same,growth inhibition,[11]; at 1.2 µM,0%
same,growth inhibition,[11]; at 3.7 µM,7%
same,growth inhibition,[11]; at 11.0 µM,4%
same,growth inhibition,[11]; at 33.0 µM,24%
same,growth inhibition,[11]; at 100.0 µM,93% (active)
same,growth inhibition,[12]; at 1.2 µM,0%
same,growth inhibition,[12]; at 3.7 µM,2%
same,growth inhibition,[12]; at 11.0 µM,7%
same,growth inhibition,[12]; at 33.0 µM,33%
same,growth inhibition,[12]; at 100.0 µM,97% (active)
same,growth inhibition,[13]; at 1.2 µM,-1%
same,growth inhibition,[13]; at 3.7 µM,3%
same,growth inhibition,[13]; at 11.0 µM,19%
same,growth inhibition,[13]; at 33.0 µM,67%
same,growth inhibition,[13]; at 100.0 µM,98% (active)
same,growth inhibition,[14]; [17],4%
same,growth inhibition,[14]; [18],65%
same,growth inhibition,[14]; at 50.0 µM,94.8% (active)
same,growth inhibition,[15]; at 1.2 µM,-1%
same,growth inhibition,[15]; at 3.7 µM,9%
same,growth inhibition,[15]; at 11.0 µM,21%
same,growth inhibition,[15]; at 33.0 µM,68%
same,growth inhibition,[15]; at 100.0 µM,98% (active)
O=C1NC(=O)c2ccc([N+](=O)[O-])c3cccc1c23,growth inhibition,[1]; at 1.2 µM,11%
same,growth inhibition,[1]; at 3.7 µM,27%
same,growth inhibition,[1]; at 11.0 µM,36%
same,growth inhibition,[1]; at 33.0 µM,56%
same,growth inhibition,[1]; at 100.0 µM,73% (active)
same,growth inhibition,[16]; at 1.2 µM,-12%
same,growth inhibition,[16]; at 3.7 µM,32%
same,growth inhibition,[16]; at 11.0 µM,25%
same,growth inhibition,[16]; at 33.0 µM,24%
same,growth inhibition,[16]; at 100.0 µM,36%
same,growth inhibition,[2]; at 1.2 µM,45%
same,growth inhibition,[2]; at 3.7 µM,51%
same,growth inhibition,[2]; at 11.0 µM,65%
same,growth inhibition,[2]; at 33.0 µM,78% (active)
same,growth inhibition,[2]; at 100.0 µM,81% (active)
same,growth inhibition,[4]; at 1.2 µM,7%
same,growth inhibition,[4]; at 3.7 µM,13%
same,growth inhibition,[4]; [17],-15%
same,growth inhibition,[4]; at 11.0 µM,20%
same,growth inhibition,[4]; at 33.0 µM,47%
same,growth inhibition,[4]; [18],55%
same,growth inhibition,[4]; at 50.0 µM,64.5%
same,growth inhibition,[4]; at 100.0 µM,65%
same,growth inhibition,[5]; at 1.2 µM,11%
same,growth inhibition,[5]; at 3.7 µM,20%
same,growth inhibition,[5]; [17],-36%
same,growth inhibition,[5]; at 11.0 µM,20%
same,growth inhibition,[5]; at 33.0 µM,35%
same,growth inhibition,[5]; [18],23%
same,growth inhibition,[5]; at 50.0 µM,33.5%
same,growth inhibition,[5]; at 100.0 µM,72% (active)
same,growth inhibition,[6]; at 1.2 µM,-2%
same,growth inhibition,[6]; at 3.7 µM,5%
same,growth inhibition,[6]; at 11.0 µM,21%
same,growth inhibition,[6]; at 33.0 µM,55%
same,growth inhibition,[6]; at 100.0 µM,79% (active)
same,growth inhibition,[7]; [17],-8%
same,growth inhibition,[7]; [18],23%
same,growth inhibition,[7]; at 50.0 µM,68.8%
same,growth inhibition,[8]; at 1.2 µM,-2%
same,growth inhibition,[8]; at 3.7 µM,-1%
same,growth inhibition,[8]; at 11.0 µM,3%
same,growth inhibition,[8]; at 33.0 µM,17%
same,growth inhibition,[8]; at 100.0 µM,68%
same,growth inhibition,[9]; [17],24%
same,growth inhibition,[9]; [18],68%
same,growth inhibition,[9]; at 50.0 µM,72.2% (active)
same,growth inhibition,[10]; at 1.2 µM,28%
same,growth inhibition,[10]; at 3.7 µM,43%
same,growth inhibition,[10]; [17],2%
same,growth inhibition,[10]; at 11.0 µM,39%
same,growth inhibition,[10]; at 33.0 µM,55%
same,growth inhibition,[10]; [18],79% (active)
same,growth inhibition,[10]; at 50.0 µM,51.9%
same,growth inhibition,[10]; at 100.0 µM,67%
same,growth inhibition,[11]; at 1.2 µM,21%
same,growth inhibition,[11]; at 3.7 µM,12%
same,growth inhibition,[11]; at 11.0 µM,29%
same,growth inhibition,[11]; at 33.0 µM,43%
same,growth inhibition,[11]; at 100.0 µM,62%
